Compound activity deposited in PubChem BioAssay by National Center for Advancing Translational Sciences (NCATS).
An excerpt weighted towards active compounds, which were near 7.6% of everything screened.
Giardia killer = Giardia lamblia killing; 340,000 compounds, 0.15% hits; Giardia lamblia trophozoite viability; activity change, % at 7.66 µM, hits read low; in the data active = activity change below about -80%; inconclusive = between about -30% and that limit;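 also: parasites exposed to compound for two days anaerobically before the ATP read; % is scaled to controls: 0 for no effect and ±100 for the full control effect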
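Trophozoites 100 cells/well + cpd; 48 hrs, 37 deg C, anaerobic. ATPLite 1-Step added, 15-30 min RT, luminescence read (ATP-based viability).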
BRCA1 expr up = increases BRCA1 expression; MCF7-BRCA1-FFLuc reporter, luminescence, 48 h; response scale: scaled: vehicle 0%, 10 µM genistein 100%; Potency, µM (series often up to 46.1 µM), without a hit: at the top dose activation, hits mostly activators; 380,000 compounds, 1.1% hits; AID 624202; also: potency is read from the fitted curve at half-maximal effect; nearly all actives have a fitted effect of over 80% in size
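MCF7-BRCA1-FFLuc cells, 2000/well in phenol-red-free MEM, attached 2 h then treated 48 h at 37 C. Luciferase luminescence read 15 min after reagent; normalized to genistein maximum activation (10microM) and DMSO, concentration-response fitted.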
ELG1 DNA repair = ELG1-dependent DNA repair inhibition. HEK293T ELG1-luciferase reporter, luminescence, 16 h; DNA damage induced by 5-fluorouridine. Potency, µM (top dose mostly 46.1 µM), for the others: at the highest dose activity change, negative = inhibition, actives largely listed as inhibitors. 330,000 compounds, 2.3% hits; also: potency is read from the fitted curve at half-maximal effect; % is scaled to controls: 0 for no effect and ±100 for the full control effect; nearly all actives have a fitted effect of over 55% in size
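Luminescence from the luciferase reporter, measured 30 min after ONE-Glo reagent at room temperature, was the read-out. Beforehand, 2,000 cells per well were exposed for 16 hr at 37 °C to 5-fluorouridine together with compound or vehicle.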
p53 reactivator = mutant p53 re-activation in reporter cells. H1299 p53-A138V BP100-luciferase reporter, luminescence, 24 h. Potency, µM (highest dose often 92.2 µM), without a hit: top-dose activity change, positive = activation, most hits filed as activators. 320,000 compounds, 0.063% hits; also: potency is read from the fitted curve at half-maximal effect; % of control where 0% means no effect; nearly all actives have a fitted effect of over 45% in size
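p53-null H1299 cells stably carrying temperature-sensitive p53-A138V and a BP100-luciferase reporter were pinned with compounds (4-point, 1:5 series) and held 24 hrs at 37 deg C. Luminescence was read 10 min after detection reagent.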
RORgamma inh = inhibitors of mouse ROR gamma transcriptional activity | P51450 | Drosophila S2 Gal4-RORgamma UAS-luciferase reporter, 20 h | Potency, µM (highest dose often 53.6 µM), without a hit: top-dose activity change, negative = inhibition, hits mostly inhibitors | 310,000 compounds, 5.4% hits; also: potency is read from the fitted curve at half-maximal effect; % is scaled to controls: 0 for no effect and ±100 for the full control effect; nearly all actives have a fitted effect of over 60% in size
Target sequence (P51450 whole entry, looked up, the tested form may be a part): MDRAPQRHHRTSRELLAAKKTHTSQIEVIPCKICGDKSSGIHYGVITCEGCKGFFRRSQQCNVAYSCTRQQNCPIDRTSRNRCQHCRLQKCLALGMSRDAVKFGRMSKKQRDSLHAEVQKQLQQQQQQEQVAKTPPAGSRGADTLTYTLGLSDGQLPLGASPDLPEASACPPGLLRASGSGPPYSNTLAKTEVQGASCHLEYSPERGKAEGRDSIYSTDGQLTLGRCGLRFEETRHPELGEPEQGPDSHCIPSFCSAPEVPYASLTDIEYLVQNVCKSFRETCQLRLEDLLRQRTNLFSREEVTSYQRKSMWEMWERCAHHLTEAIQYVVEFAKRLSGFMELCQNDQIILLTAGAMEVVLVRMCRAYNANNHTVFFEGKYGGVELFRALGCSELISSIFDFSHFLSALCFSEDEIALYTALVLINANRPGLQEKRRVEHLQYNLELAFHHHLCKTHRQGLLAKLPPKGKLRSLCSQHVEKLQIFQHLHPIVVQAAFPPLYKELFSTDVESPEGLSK
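ROR gamma transcriptional activity was tracked as Gal4-UAS luciferase output in stably transfected Drosophila Schneider cells, with compound added 1 hr before 700 uM copper sulfate induction and a 20 hr ambient-temperature incubation.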
Gal4-VP16 FLuc = inhibits Gal4-VP16 luciferase reporter, ROR gamma counter-screen. Potency, µM (highest dose often 53.6 µM), inactives show at the top dose activity, negative = inhibition, most hits filed as inhibitors. 310,000 compounds, 3.5% hits. Drosophila S2 Gal4-VP16 UAS-luciferase, luminescence, 20 h;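 also: Gal4-VP16 expression switched on by copper sulfate through the metallothionein promoter; potency is read from the fitted curve at half-maximal effect; % is scaled to controls: 0 for no effect and ±100 for the full control effect; nearly all actives have a fitted effect of over 50% in size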
The depositor's hits bear a star; ? = inconclusive; / = not tested or not shown; [ ] = another dose, or the depositor's remark. Unless noted, calls follow the shape of the dose curve; as a rule, active = well fitted curve in the direction sought with a large enough effect; inconclusive = small, poorly fitted or top-dose-only effect, or another doubt; inactive = no such curve, though single readings can be large; an effect the other way counts as inactive or inconclusive.

SMILES	Giardia killer	BRCA1 expr up	ELG1 DNA repair	p53 reactivator	RORgamma inh	Gal4-VP16 FLuc
O=C(CN1CCCCCC1)Nc1ccc(Br)cc1	-6	40%	?	13%	25%	11%
CCn1nc(C)c(NC(=O)CCSc2nc(-c3ccco3)cc(C(F)(F)F)n2)c1C	13	-19%	?	-5%	?	-4%
COc1ccc(NC(=S)NCc2ccccc2)c(OC)c1	-2	9%	0%	/	16µM*	?
COc1ccccc1-c1cc(C(=O)N/N=C\c2cnn(C)c2C)c2ccccc2n1	22	-16%	?	-10%	?	11%
Cc1nc(SCC(=O)NCc2ccco2)nc(C)c1C	5	21%	-2%	-3%	7.1µM*	-4%
CCCCOc1c(Br)cc(CNCCCN2CCOCC2)cc1OC	0	-27%	-7%	19%	-17%	-10%
Cc1ccc(C2(COC(=O)C(C)C)CO2)c(OC(=O)C(C)C)c1 (configuration not stated)	13	9%	11%	-14%	-7%	8.9µM*
COc1ccccc1C(=O)NCCC(=O)Nc1ccc(S(=O)(=O)N2C(C)CCCC2C)cc1 (configuration not stated)	17	-25%	?	-16%	/	/
COc1ccc(NC(=O)c2cccc(N3C(=O)c4ccc(C(=O)Nc5ccc(OC)c(O)c5)cc4C3=O)c2)cc1O	?	-16%	-1%	1%	11%	-4%
O=C(O)C1CCN(c2ccccc2[N+](=O)[O-])CC1	?	30%	-19%	0%	12%	-6%
COc1ccc(-c2cc(C(F)(F)F)nc(S(C)(=O)=O)n2)cc1	-8	-80%	-26%	-19%	13µM*	8.9µM*
COc1ccc(CN(C(=O)CSc2nnc(-c3c[nH]c4ccccc34)o2)c2ccc(F)cc2)cc1OC	5	-78%	5.2µM*	?	?	-21%
COc1ccc(C(=O)Cn2c(N3CCOCC3)nc3c2c(=O)n(C)c(=O)n3C)cc1	/	/	3%	5%	22%	-9%
O=[N+]([O-])c1cc(F)c2cccnc2c1O	34	-78%	21µM*	9%	1.3µM*	3.2µM*
CCOC(=O)c1c(NC(=O)C2CCCCC2)sc2c1CCN(C(C)C)C2	-7	-9%	0%	4%	-25%	-4%
Cc1cccc(NC(=S)NCCC(C)C)c1	-14	18%	2%	9%	-10%	?
O=c1[nH]c(-c2ccccc2O)nc2c1CCCC2	-7	5%	?	-3%	14%	7%
Cc1ccccc1CNC(=O)Nc1ccc(Cl)cc1	-2	7.1µM*	?	/	/	/
CCN(CCCNC(=O)CCc1nc(-c2ccc(C)cc2)no1)c1cccc(C)c1	-6	-15%	-20%	1%	15%	2%
CCCNC(=S)Nc1ccc(Nc2ccccc2)cc1	-4	2%	?	3%	5µM*	16µM*
Cc1ccccc1CS(=O)(=O)c1nnc([C@H](CC(C)C)NC(=O)OC(C)(C)C)o1	17	-6%	-2%	-60%	7.1µM*	4.5µM*
CC(C)(C)OC(=O)[C@H](Cc1ccccc1)NC(=O)c1nc[nH]c1C(=O)N1CCc2ccccc2C1	13	-20%	-22%	/	?	?
CN(Cc1ccccc1)C(=O)c1ccc(NC(=O)Cc2cccc(NC(=O)C3CCCN(C(=O)C4CCCC4)C3)c2)cc1 (configuration not stated)	12	-19%	?	6%	/	/
Oc1ccc(/C=N/Nc2nc(-c3ccc(Cl)cc3)cc(C(F)(F)F)n2)cc1	7	-83%	26µM*	-4%	33%	-28%
COc1ccc2[nH]c3c4c(ccc3c2c1)C(=O)C=CC4=O	9	-93%	16µM*	-13%	6.3µM*	8.9µM*
SMILES	Giardia killer	BRCA1 expr up	ELG1 DNA repair	p53 reactivator	RORgamma inh	Gal4-VP16 FLuc
CC(C)N1CCN(Cc2ccc(C#CC(C)(C)O)s2)CC1CCO (configuration not stated)	-9	-34%	4%	3%	2%	-6%
O/N=C/c1cc(Br)cs1	-4	-4%	6%	-2%	14%	0%
N#C/C(=C\c1ccccc1C(F)(F)F)C(=O)Nc1ccccc1	-5	15%	3%	1%	-11%[10 µM]	3%
CC(C)(C)OC(=O)C(Cl)(C(=O)OC(C)(C)C)c1ccc2nnnn2n1	-23	11%	?	-14%	13µM*	?
CC(=O)c1ccc(-c2ccc(C(=O)Nc3nc(-c4ccccn4)cs3)o2)cc1	-29	-40%	18µM*	?	/	/
CCOc1ccccc1N=NC1C(=O)N(C(N)=S)N=C1C (configuration not stated)	-14	-41%	9%	-2%	0.71µM*	1µM*
Cc1cc(Cl)cc(C)c1OCCn1ccnc1	-5	-31%	?	-5%	-32%	1%
Cc1cc(S(=O)(=O)N2CCCC2)ccc1OCC(=O)NC1CCCC1	7	-11%	5%	-1%	38%	1%
CN1c2ccccc2C(C)(C)[C@]12C=Cc1cc(O)ccc1O2	8	-53%	-8%	?	-130%	16µM*
COc1ccccc1NC(=O)CN(c1ccc(C23CC4CC(CC(C4)C2)C3)cc1)S(C)(=O)=O	-16	-57%	25%	12%	28%	1%
COc1ccccc1N1CCN(CCCn2c(=S)[nH]c3ccccc3c2=O)CC1	6	11%	?	0%	13µM*	?
O=C(Nc1nc2ccc(Cl)cc2s1)c1ccco1	-13	?	?	?	?	?
O=[N+]([O-])c1ccc(Cl)c(CN2CCN(c3ncccn3)CC2)c1	9	-14%	12%	/	6%	-4%
COc1cc(OC)c(NC(=S)Nc2cc(Cl)cc(Cl)c2)cc1Cl	2	-73%	-13%	3%	13µM*	?
C/C(=N/Nc1ncc(Br)cn1)c1ccc([N+](=O)[O-])cc1	8	29%	-4%	/	24%[1.91 µM]	-1%
Cc1ccc(N2C(=O)CC(Sc3ncccn3)C2=O)cc1C (configuration not stated)	-2	-40%	-9%	/	13µM*	?
Cc1cc(NC(=O)c2cc(-c3ccco3)on2)n(-c2ccccc2)n1	2	5%	-17%	1%	7.9µM*	-4%
CC(CNC(=S)Nc1cc(F)cc(F)c1)CSc1ccc(Cl)cc1 (configuration not stated)	13	-83%	11%	-4%	8.9µM*	?
CCOC(=O)N1CCC(=NNc2ncc(C(F)(F)F)cc2Cl)CC1	6	-65%	-3%	-1%	7.1µM*	?
